The supplement of paper PMC10338343
± gives the standard deviation.

How the values were obtained:
[1] = tested on: MILI (PIWIL2) piRISC loaded with L1MC piRNA (26 nt); assay: pre-steady-state target cleavage rate (min^-1); guide: L1MC piRNA 5'p-UAACUAAAUACUAUGCAAGCUGUAGG; higher = faster piRNA-guided slicing of the target; settings: auxiliary factor: 500 nM mouse GTSF1;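 note: 1 nM active piRISC with 0.1 nM target library at 33 °C single turnover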
Procedure, shortened: (§1)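 Reactions were run for 0–8 or 0–960 min at 33 °C in HEPES–potassium acetate buffer, combining 1 nM active affinity-purified piRISC with one synthetic guide, […] transcribed, DNA-blocked target RNA library and, in some cases, 500 nM GTSF1 partner protein. Sequencing of uncleaved targets followed, with normalisation to depth and to weakly complementary targets. Three trials were pooled, k3 was capped at 0.0001 min^-1, and the pre-steady-state cleavage rate was taken from a burst-and-steady-state fit.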

[2] = tested on: EfPiwi piRISC loaded with L1MC piRNA (26 nt); assay: pre-steady-state target cleavage rate (min^-1); auxiliary factor: 500 nM Ephydatia muelleri Gtsf1; guide: L1MC piRNA 5'p-UAACUAAAUACUAUGCAAGCUGUAGG; MIWI and MILI are mouse PIWI proteins and EfPiwi is from a freshwater sponge; tags in brackets are library labels; higher = faster piRNA-guided slicing of the target
Procedure, shortened: as §1

Sequence | pre-steady-state target cleavage rate [1] | pre-steady-state target cleavage rate [2]
UCCUGCUACAGCUUCCAUAGUAUUUAGUUA | 0.0846 ± 0.028 | 0.00342 ± 0.0012
UCCUCCUACAGCUUGCAUAGUAUUUUCAUA | 0.091 ± 0.02 | 0.00665 ± 0.0037
UCCUGGAUCAGCUUCCAUAGUAUUUAGUAA | 0.0353 ± 0.0094 | 0.00347 ± 0.0017
UCCUGCUACUCCUUGCAUAGUAUUUAGAAA | 0.0806 ± 0.019 | 0.00264 ± 0.002
UCCUGCUACAGCUUGCAUAGUCUUUAGUUA | 0.122 ± 0.019 | 0.00416 ± 0.001
UCCUCCUACAGCUUGCAUAGAUUUAGUUA | 0.00908 ± 0.0047 | 0.00442 ± 0.0029
UCCUCCUACAGCUUCCAUAGUAUUUAGUAA | 0.0254 ± 0.011 | 0.0037 ± 0.0018
UCCUGCUAGAGCUUGCAUAGAAUUUAGUUA | 0.0404 ± 0.0063 | 0.0043 ± 0.0014
UCCUGGAACAGCUAGCAUAGUAUUUACAAA | 0.0718 ± 0.019 | 0.00337 ± 0.0029
UCCUGGAUCAGCUUGCUUAGUAUUUACAAA | 0.0696 ± 0.019 | 0.00612 ± 0.0047
UCCUGCUACUGCUUGCAUAGUAUUUAGAUA | 0.0911 ± 0.022 | 0.00383 ± 0.0018
UCCUGCUACUCCUUGCAUAGUAUUUACAAA | 0.0669 ± 0.016 | 0.00249 ± 0.0023
UCCUCCUACAGCUUGCAUAGUAAAAAGUAA | 0.0657 ± 0.019 | 0.00344 ± 0.0029
UCCUGGAUCAGCUUGCAUAGUAUUUAGUCUA | 0.0918 ± 0.025 | 0.00289 ± 0.0027
UCCUGCUACUGCUUGCAUAGUAUUUAGUAA | 0.146 ± 0.034 | 0.00464 ± 0.0016
UCCUCCUACAGCAAGCAUAGUAUUUAGAAA | 0.217 ± 0.035 | 0.00443 ± 0.0036
UCCUGCUACAGCUUGCAUAGUAUAAAGUAA | 0.0784 ± 0.021 | 0.00224 ± 0.0017
UCCUCCUAGUCCUUGCAUAGUAUUUAGAAA | 0.0654 ± 0.017 | 0.00217 ± 0.0013
UCCUGGAUGUCCAUUGCAUAGUAUUUAGUUA | 0.127 ± 0.032 | 0.00326 ± 0.0022
UCCUCCAUCAGCUUGCAUAGUAUUUACAAA | 0.0667 ± 0.017 | 0.00282 ± 0.0024
UCCUGGAACAGCUUGCAAUAGUAUUUAGUUA | 0.0492 ± 0.013 | 0.0183 ± 0.0054
UCCUGGAACACCUAGCAUAGUAUUUAGUUA | 0.229 ± 0.032 | 0.00601 ± 0.0036
UCCUGGUACAGCUUGCAUAGUAUUUAGAAA | 0.162 ± 0.03 | 0.00435 ± 0.0017

Sequence | pre-steady-state target cleavage rate [1] | pre-steady-state target cleavage rate [2]
UCCUGGAAGUCCUUGCAUAGUAUUUAGAAA | 0.151 ± 0.03 | 0.00315 ± 0.0023
UCCUCCUACAGGAUGCAUAGUAUUUACAAA | 0.0521 ± 0.011 | 0.0028 ± 0.0027
UCCUGCUACAGCUUGCAUAGUAUAUACAAA | 0.0701 ± 0.019 | 0.00238 ± 0.0022
UCCUGCUACACCUUGCAUAGUAUUUAGAUA | 0.112 ± 0.032 | 0.00254 ± 0.0016
UCCUCCUACAGCUUGCAUACUAUUUACUUA | 0.0688 ± 0.016 | 0.00621 ± 0.0047
UCCUGGAACAGCUUGCAUAGUUUUUAGAUA | 0.0168 ± 0.0068 | 0.00205 ± 0.0016
UCCUCCUACAGCUUGCAUAGUAUUUUGAAA | 0.148 ± 0.03 | 0.00602 ± 0.0032
UCCUGCUACAGCUUGCAUAGUUUUUAGAUA | 0.0373 ± 0.011 | 0.00319 ± 0.0018
UCCUGGAUGAGCUUGCAUAGCAUUUAGUUA | 0.0853 ± 0.016 | 0.0029 ± 0.0019
UCCUGCUACAGCUUGCAUAGUAUUUAGGUA | 0.143 ± 0.034 | 0.00342 ± 0.0016
UCCUGGAUGAGCUUGCAUAGUAUAAAGUUA | 0.255 ± 0.047 | 0.00848 ± 0.0042
UCCUGGAUCAGCAUCCAUAGUAUUUAGUUA | 0.103 ± 0.022 | 0.00269 ± 0.0023
UCCUGCUACAGCUUGCAUAGUAUAAAGAAA | 0.0621 ± 0.021 | 0.00337 ± 0.0023
UCCUGGUACAGCUUGCAUUGUAUUUAGAAA | 0.0202 ± 0.0075 | 0.00329 ± 0.0019
UCCUGCUACAGCUUGCAUAGUAUUAUGAAA | 0.0843 ± 0.025 | 0.00355 ± 0.0023
UCCUGGAUCAGCUUGCAUAGUAAUUAGAUA | 0.0994 ± 0.025 | 0.00275 ± 0.0021
UCCUGGUACAGCUUGCACUAGUAUUUAGUUA | 0.109 ± 0.027 | 0.00323 ± 0.0029
UCCUCCUACAGCUUGCAUAGCAUUUAGUUA | 0.0883 ± 0.013 | 0.00463 ± 0.0019
UCCUGCUACAGGUUGCAUAGUAUUUAGAAA | 0.0337 ± 0.011 | 0.00261 ± 0.0014
UCCUGGAUGUGGAUGCAUAGUAUUUAGAAA | 0.013 ± 0.0055 | 0.00388 ± 0.0027
UCCUGGAACAGCUAGCAUACUAUUUAGUUA | 0.0692 ± 0.011 | 0.0045 ± 0.0019
UCCUCCUACAGCUUGCAUAGUAUUUAGGUA | 0.152 ± 0.045 | 0.00476 ± 0.0017
